Only some compounds are listed: those with a hit (about 7.4% of all), similar ones and a draw of the others.
SNCA expr inh: SNCA gene expression inhibition. HEK-293 SNCA-luciferase knock-in, luminescence, 24 h. Potency, µM (top dose mostly 57.2 µM), for the others: top-dose activity change, negative = inhibition, actives largely listed as inhibitors. 0.17% of 140,000 active;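 further: plate controls were DMSO cells for no effect and cell-free wells for full effect; nearly all actives have a fitted effect of over 45% in size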
3T3 cytotox: NIH 3T3 cell cytotoxicity; NIH 3T3 viability, CellTiter-Glo ATP luminescence, 48-72 h; Potency, µM (titrated, usually from 96.7 µM), for inactives: at the top dose activity change, negative = cytotoxicity, most hits filed as inhibitors; 4.3% of 94,000 active; further: nearly all actives have a fitted effect of over 55% in size
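Viability of NIH 3T3 cells after 48 or 72 hr compound treatment at 37 °C was assessed by CellTiter-Glo, with luminescence imaged following a 10 min room-temperature step.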
hNpr1 antagonist: blocks ANP-stimulated signaling of human Npr1 receptor; P16066; HEK293 hNpr1 GloSensor cGMP, ANP-stimulated luminescence; Potency, µM (titrated, usually from 46.3 µM), without a hit: top-dose activity change, negative = inhibition, most hits filed as inhibitors; 1.6% of 76,000 active; AID 1347048; calls by dose curve; further: nearly all actives have a fitted effect of over 60% in size
Target sequence (P16066 whole entry, looked up): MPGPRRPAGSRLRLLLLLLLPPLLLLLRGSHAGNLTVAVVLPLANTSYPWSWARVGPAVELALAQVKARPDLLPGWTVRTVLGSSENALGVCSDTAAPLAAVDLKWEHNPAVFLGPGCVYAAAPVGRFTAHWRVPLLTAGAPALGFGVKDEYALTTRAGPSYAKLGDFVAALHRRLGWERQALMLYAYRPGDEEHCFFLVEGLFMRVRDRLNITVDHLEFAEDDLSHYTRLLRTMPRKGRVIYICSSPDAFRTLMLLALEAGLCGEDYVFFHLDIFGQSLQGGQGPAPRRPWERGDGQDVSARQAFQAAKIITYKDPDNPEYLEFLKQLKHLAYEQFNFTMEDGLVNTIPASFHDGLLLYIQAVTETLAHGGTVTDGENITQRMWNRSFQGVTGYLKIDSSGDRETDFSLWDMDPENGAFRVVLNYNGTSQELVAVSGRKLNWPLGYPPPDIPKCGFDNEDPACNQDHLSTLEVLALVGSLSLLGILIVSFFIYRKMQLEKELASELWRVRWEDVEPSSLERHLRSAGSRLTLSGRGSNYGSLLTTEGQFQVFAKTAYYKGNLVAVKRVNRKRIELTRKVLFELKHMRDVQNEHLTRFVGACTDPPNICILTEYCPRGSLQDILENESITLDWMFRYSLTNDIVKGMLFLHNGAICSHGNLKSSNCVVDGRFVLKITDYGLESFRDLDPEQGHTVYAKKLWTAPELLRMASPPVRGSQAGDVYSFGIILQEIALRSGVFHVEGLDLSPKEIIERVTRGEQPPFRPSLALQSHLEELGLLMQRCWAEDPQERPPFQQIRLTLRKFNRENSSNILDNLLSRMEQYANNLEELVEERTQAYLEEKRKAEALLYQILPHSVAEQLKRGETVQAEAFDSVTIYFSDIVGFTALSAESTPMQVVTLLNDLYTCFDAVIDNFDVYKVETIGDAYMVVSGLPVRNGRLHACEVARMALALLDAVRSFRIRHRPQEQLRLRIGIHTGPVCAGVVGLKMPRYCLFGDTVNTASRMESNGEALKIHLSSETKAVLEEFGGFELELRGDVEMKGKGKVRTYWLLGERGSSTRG
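Compound pre-incubated 30 min at room temperature on GloSensor-loaded HEK293 cells stably carrying hNpr1 and the pGS-40F cGMP biosensor. Stimulation uses hNppA at 0.1 nM final; luminescence is taken at baseline and 20 min post-agonist.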
SNCA viab count: reduces viability of HEK-293 SNCA reporter cells. HEK-293-SNCA-luc viability, GF-AFC fluorescence, 24 h. Potency, µM (highest dose often 57.1 µM), for inactives: at the highest dose activity change, negative = cytotoxicity, actives largely listed as cytotoxic. 0.12% of 150,000 active. AID 1671193;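 further: 0% = DMSO-treated cells and -100% = medium-only wells without cells; nearly all actives have a fitted effect of over 30% in size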
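Cytotoxicity counterscreen: after 24 h compound treatment of genome-edited SNCA-luciferase HEK-293 cells, live-cell protease substrate GF-AFC read by fluorescence after 30 min; activity scaled between DMSO (0%) and medium-only (-100%), curves Hill-fitted.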
FLuc inh: inhibitors of firefly (Photinus pyralis) luciferase; P08659; purified P. pyralis luciferase, luminescence, biochemical; Potency, µM (doses to about 115 µM), hits mostly inhibitors; 2.5% of 76,000 active; AID 1347043; further: nearly all actives have a fitted effect of over 65% in size
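Luminescence read by CCD imager after adding enzyme (10nM final) to wells holding compound, titrated in qHTS. Substrates 10uM each D-luciferin and ATP; buffer 50mM Tris acetate pH 7.5, 10mM Mg acetate, Tween-20, BSA.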
HEK cytotox: cytotoxic compounds in HEK 293 cells. AID 1345083. 6.6% of 94,000 active. HEK 293 viability, ATP luminescence (CellTiter-Glo), 48-72 h. Potency, µM (highest dose often 115 µM), inactives show at the highest dose activity change, negative = cytotoxicity, actives largely listed as inhibitors; further: nearly all actives have a fitted effect of over 60% in size
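Read-out: CellTiter-Glo ATP luminescence. Cells: HEK 293, 250 cells/well. Exposure: 48 or 72 hr, 37 degree Celsius.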
Numbers without * were called inactive; i = inactive; ? = inconclusive; . = not tested or not shown; [ ] = another dose, or the depositor's remark. Unless noted, the call rests on the fitted dose curve; in most records, active means well fitted curve in the direction sought with a large enough effect; inconclusive means small, poorly fitted or top-dose-only effect, or another doubt; inactive means no such curve, though single readings can be large; an effect the other way counts as inactive or inconclusive. Unless noted, on the % scale 0 is the no-effect control and ±100 the full control effect; potency means the concentration at half of the fitted maximal effect.

SMILES	SNCA expr inh	3T3 cytotox	hNpr1 antagonist	SNCA viab count	FLuc inh	HEK cytotox
c1ccc(Cn2cc(CN3CCCOCC3)c(-c3cc4ccccc4o3)n2)cc1	3%	?	1%	-17%	35µM*	?
CC#CCn1cc2c3c(cccc31)[C@H](CC(C)C)N[C@H](C(=O)NCc1cccs1)C2	-24%[87.6 µM]	?	-15%[70.6 µM]	?	i	71µM*
COc1ccccc1-c1nc(C(=O)NCc2cccnc2)n2ccccc12	3%	?	.	-9%	.	?
O=C(NCCNC(=O)c1ccc(-c2cccc(C(F)(F)F)c2)cc1)NC1CCCC1	.	-27%	.	.	.	-20%
COc1ccccc1CN1CCN(C(=O)c2ccc3c(c2)C(O)CCCCCN3C)CC1 (stereo not given)	1%	?	-22%	3%	i	50µM*
CCCCNC(=O)C1CCN(C(=O)c2ncn3c2COC(c2ccc(F)cc2)C3)CC1 (stereo not given)	-10%	-2%	1%	-6%	40µM*	-15%
O=C(NCC1CC1)c1nc2cccnc2n(C2CC2)c1=O	9%[87.6 µM]	-26%[138 µM]	.	0%[87.6 µM]	.	-18%[172 µM]
Cc1ccc(C(=O)N2CCCN(c3cc(-c4ccc(Cl)cc4)[nH]n3)CC2)cc1C	-10%	35µM*	-22%	?	i	?
CC1(COCC2CC2)COc2ccc(C(=O)Nc3cccc([S+](C)(=O)[O-])c3)cc2N1 (stereo not given)	-8%[87.6 µM]	?	-21%[70.6 µM]	11%[87.6 µM]	i	100µM*
CN(C)CCNC(=O)c1cc(-c2ccccc2F)cc2c1OCCN2Cc1cccnc1	?	40µM*	-25%[70.6 µM]	?	i	63µM*
CCc1ccc(NC(=O)c2cc(-c3ccc[nH]3)n[nH]2)cc1	6%	-17%	7%	-1%	3.2µM*	?
Cc1ccc(-n2cc(CN3CCC(CCO)CC3)c(-c3cccc(C)c3)n2)cc1	-11%	?	-13%	-10%	i	?
Cc1ccccc1C(=O)N1CCN(c2cc(-c3cccs3)[nH]n2)CC1	6%	?	-4%	6%	i	?
N#C/C(=C1\Nc2ccccc2S1)c1ccnc(NCCc2cccnc2)n1	.	.	.	-40%	.	.
CC(C(=O)N1CCN(c2cc(-c3ccc(Cl)cc3)[nH]n2)CC1)c1ccccc1 (stereo not given)	?	?	0%	?	i	28µM*
C#CCNC(=O)[C@@H]1Cc2c[nH]c3cccc(c23)[C@H](CC(C)C)N1	-21%[87.6 µM]	100µM*	-3%[70.6 µM]	-17%[87.6 µM]	i	71µM*
Cc1ccc(NC(=O)N2CC[C@@H]3C(=O)NCCCCCCN(Cc4ccncc4)[C@@H]3C2)cc1C	-3%	?	-3%	-1%	i	?
CSc1ccc(-c2cccc(C(=O)NCCNC(=O)c3ccc(C)cc3)c2)cc1	11%	?	.	4%[12.5 µM]	.	?
COc1ccccc1Nc1ccnc(N2CCC(C(=O)NCc3ccc4c(c3)OCO4)CC2)n1	?	?	.	9%	.	?
CC(C)N1C[C@H](O)C[C@H]1c1nc(-c2ccc3c(c2)OCO3)no1	111%[87.6 µM]	-30%[174 µM]	0%[70.6 µM]	1%[87.6 µM]	40µM*	-23%[172 µM]
Cn1ncc2c(C(=O)NCc3cccc(F)c3)cc(-c3ccccc3F)nc21	.	?	.	.	.	45µM*
Cn1nccc1C(=O)N1CCC2(CC1)CC(N(Cc1ccccc1)C1CC1)CCO2 (stereo not given)	-18%	-6%	-17%	-18%	i	?
CC1=C[C@@H](CN2CCN(c3cnccn3)CC2)[C@H](C(C)C)C[C@H]1Cc1nnc(-c2ccc([N+](=O)[O-])cc2)o1	-11%	?	1%	-24%	i	?
COc1ccc(-c2[nH]nc3ncc(-c4ccc(OC)nc4)nc23)c(C)c1	?	?	4%[70.6 µM]	-8%[87.6 µM]	i	22µM*
COc1cccc(NC(=O)c2cc(-c3ccc(C(F)(F)F)cc3)nc3c2cnn3C)c1	.	?	.	.	.	40µM*
SMILES	SNCA expr inh	3T3 cytotox	hNpr1 antagonist	SNCA viab count	FLuc inh	HEK cytotox
CCOC(=O)C1CC1CN1CCC2(CC1)Cc1ccccc1CNC2=O (stereo not given)	5%	-9%	.	6%	.	-16%
CCCC(O)CN1CCC(=O)N(CC2CC2)Cc2ccccc21 (stereo not given)	.	-21%	.	.	.	?
CNC(=O)[C@H]1C[C@H](Oc2ccccc2)CN1Cc1cn(C)c2ccc(OC)cc12	?	32µM*	-3%	-26%	i	28µM*
COc1ccc(-c2cc(-c3ccc(OC)c(OC)c3)cn3cncc23)cc1	10%[87.6 µM]	40µM*	-12%[70.6 µM]	-17%[87.6 µM]	i	71µM*
COCCn1c(=O)c(C(=O)NCC(F)F)nc2cccnc21	-8%[87.6 µM]	2%[138 µM]	.	5%[87.6 µM]	.	1%[172 µM]
Cc1nn(-c2ccc(C(C)(C)C)cc2)c(C)c1[C@@H]1C=C[C@@H](NC(=O)c2ccc(N(C)C)cc2)C1	-8%	?	-13%	-26%	i	?
O=C(c1cc(-c2ccsc2)c2nncn2n1)N1CCCC1	-16%[87.6 µM]	-31%[138 µM]	.	8%[87.6 µM]	.	-11%[172 µM]
CNC(=O)c1onc(-c2ccc(Cl)cc2)c1[C@H](C)O	1%[87.6 µM]	-36%[174 µM]	-9%[70.6 µM]	-4%[87.6 µM]	i	-32%[230 µM]
O=C(NCc1ccccc1F)c1nc2sccn2c1-c1ccc(C(F)(F)F)cc1	-26%	?	.	-20%	.	32µM*
Cc1nn(CCC#N)c(C)c1[C@@H]1C=C[C@@H](NCc2ccc(F)cc2)C1	-20%[87.6 µM]	2%[174 µM]	-3%[70.6 µM]	-5%[87.6 µM]	i	-15%[172 µM]
CCN1CCN(C(=O)c2ccc3nnc(-c4ccccc4OC)n3c2)CC1	-6%	-15%	.	4%	.	0%
COc1ccc(OC)c(NC(=O)CSc2c3c(nc4ccccc24)CCCC3)c1	22µM*	.	.	?	.	.
O=C(C1CCCN(C(=O)C2CCCC2)C1)N1CCC(c2nc3ccncc3[nH]2)CC1 (stereo not given)	8%	-15%	.	-3%	.	-9%
CCOc1ccc(NC(=O)c2ncn(-c3ccccc3)n2)cc1	19%	.	.	-8%	.	.
COc1ccc(-c2ccc3c(c2)C(=O)N2CC[C@H](NC(=O)c4cccs4)[C@H]2C(=O)N3)cc1	20%	-6%	3%	4%	25µM*	i
O=C(c1ccccc1)N1CCC(C(=O)N2CCC(c3nc4ncccc4[nH]3)CC2)CC1	3%	i	.	-4%	.	i
COc1ccc(CNC(=O)C[C@@H]2CCNC[C@@H]2Cc2cc(-c3ccc(F)cc3)on2)cc1	-8%	?	-6%	11%	i	79µM*

Screening data deposited in PubChem by National Center for Advancing Translational Sciences (NCATS).
